Experiments:
Assay in all cases: PBM binding z-score (relative to random genomic background probes); higher = stronger binding; sequences stand for … in GC…GCGATTGACAGCGTAGAATGAAGG
[1] = system: FXR:RXRa (NR concentration 270 nM, RXRa partner concentration 90 nM)
Procedure, shortened: (§1)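 Random background probes are the reference for binding z-scores. These scores derive from regression-normalized fluorescence on custom Agilent 4×180K protein-binding microarrays incubated 1 h with ligand-free nuclear receptor dimers. Binding was detected with antibodies against each partner (one per run).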

[2] = system: LXRa:RXRa (NR concentration 270 nM, RXRa partner concentration 90 nM)
Procedure, shortened: as §1

[3] = system: LXRa homodimer (NR concentration 270 nM)
Procedure, shortened: as §1

[4] = system: LXRb:RXRa (NR concentration 270 nM, RXRa partner concentration 90 nM)
Procedure, shortened: as §1

[5] = system: LXRb homodimer (NR concentration 270 nM)
Procedure, shortened: as §1

[6] = system: PPARa:RXRa (NR concentration 270 nM, RXRa partner concentration 90 nM)
Procedure, shortened: as §1

[7] = system: PPARg:RXRa (NR concentration 180 nM, RXRa partner concentration 90 nM)
Procedure, shortened: as §1

[8] = system: PPARg:RXRa 270nM:90nM, anti-RXR (NR concentration 270 nM, RXRa partner concentration 90 nM)
Procedure, shortened: as §1

[9] = system: PPARg:RXRa 30nM:10nM, anti-RXR (NR concentration 30 nM, RXRa partner concentration 10 nM)
Procedure, shortened: as §1

[10] = system: PPARg:RXRa 90nM:30nM, anti-RXR (NR concentration 90 nM, RXRa partner concentration 30 nM)
Procedure, shortened: as §1

[11] = system: PPARg:RXRa DBDmut IVT, anti-RXR (DBD mutation: RXRa K156A/R161A, NR concentration 270 nM, RXRa partner concentration 90 nM)
Procedure, shortened: as §1

[12] = system: PPARg:RXRa IVT, anti-PPARg (NR concentration 270 nM, RXRa partner concentration 90 nM)
Procedure, shortened: as §1

[13] = system: PPARg DBDmut:RXRa IVT, anti-PPARg (DBD mutation: PPARg1 K132A/R137A, NR concentration 270 nM, RXRa partner concentration 90 nM)
Procedure, shortened: as §1

[14] = system: PPARg DBDmut IVT, anti-PPARg (DBD mutation: PPARg1 K132A/R137A, NR concentration 270 nM)
Procedure, shortened: as §1

[15] = system: PPARg homodimer (NR concentration 180 nM)
Procedure, shortened: as §1

[16] = system: PXR:RXRa (NR concentration 270 nM, RXRa partner concentration 90 nM)
Procedure, shortened: as §1

[17] = system: PXR homodimer (NR concentration 270 nM)
Procedure, shortened: as §1

[18] = system: RARa:RXR (NR concentration 270 nM, RXRa partner concentration 90 nM)
Procedure, shortened: as §1

[19] = system: RARa homodimer (NR concentration 270 nM)
Procedure, shortened: as §1

[20] = system: RARb:RXRa (NR concentration 270 nM, RXRa partner concentration 90 nM)
Procedure, shortened: as §1

Sequence | PBM binding z-score [1] | PBM binding z-score [2] | PBM binding z-score [3] | PBM binding z-score [4] | PBM binding z-score [5] | PBM binding z-score [6] | PBM binding z-score [7] | PBM binding z-score [8] | PBM binding z-score [9] | PBM binding z-score [10] | PBM binding z-score [11] | PBM binding z-score [12] | PBM binding z-score [13] | PBM binding z-score [14] | PBM binding z-score [15] | PBM binding z-score [16] | PBM binding z-score [17] | PBM binding z-score [18] | PBM binding z-score [19] | PBM binding z-score [20]
TCTTATAGGTAAACAGGTGAAAGTCCGTAAGTTA | 1.1 | 1.01 | 0.0286 | 0.875 | 0.307 | 2.34 | 2.7 | 3.52 | 4.06 | 3.86 | 4.87 | 4.49 | 1.36 | 1.34 | 1.19 | 0.753 | 0.655 | 0.981 | 0.803 | 0.791
CGAACGAGGGAATGAGTTGATAGCAAATGCCGAT | -0.82 | -0.749 | -0.474 | -1.01 | -0.729 | -1.17 | 0.578 | -0.457 | -0.284 | -0.51 | -0.446 | -0.487 | -0.561 | 0.167 | -0.451 | -0.632 | -0.33 | -0.875 | -0.143 | -0.567
CCTACTGGCCCAAGGTCATTGATCAGTCAAAGCA | 2.91 | 3.24 | 2 | 3.52 | 0.491 | 3.62 | 0.964 | 2.19 | 0.438 | 1.29 | -0.104 | 1.17 | -0.998 | -0.271 | 2.64 | 3.52 | 1.68 | 3.36 | 0.651 | 3.4
AATACAGGGTCACTAGGCCAGAGTCGGTACGAAT | 6.27 | 4.74 | 0.695 | 3.82 | 0.88 | 5.61 | 8.1 | 6.36 | 3.03 | 5.2 | 4.04 | 5.73 | 1.74 | 1.6 | 2.69 | 3.08 | 0.172 | 4.13 | 1.14 | 4.1
CAAACTAGGTCAACAGGTCAAAGTCCGCTTCCCG | 6.05 | 5.38 | 3.92 | 4.38 | 1.14 | 6.02 | 9.26 | 7.93 | 6.55 | 8.02 | 8.61 | 8.71 | 4.74 | 3.76 | 4.14 | 4.32 | 1.23 | 5.98 | 3.05 | 4.81
TCTTGTAAATCAACAGGAGGTTAAGAAAGATCGA | 0.826 | 1.32 | 0.389 | 1.1 | 0.0438 | 1.36 | 0.285 | 2.05 | 3.57 | 2.79 | 1.98 | 0.596 | 0.712 | 0.346 | 0.585 | 1.13 | 0.241 | 1.26 | 0.881 | 0.847
TCTTGTAGATCAATCGAGGTTAAGAAAGTGCGCT | 1.32 | 3.01 | 0.075 | 1.49 | 0.176 | 1.73 | -0.311 | 1.51 | 2.7 | 2.4 | 1.91 | 1.31 | 0.666 | 0.595 | 0.306 | 2.74 | 0.235 | 1.75 | 0.262 | 0.661
ATCGAAAGGTCGACGAGGGGAGTATACACCGTTT | 4.13 | 3.51 | 0.159 | 2.8 | 1.07 | 4.15 | 2.47 | 2.77 | 0.952 | 1.67 | 0.481 | 1.64 | 1.34 | 0.0319 | 1.49 | 2.39 | 0.488 | 3.37 | 0.328 | 3.74
CGAACGAGGGCATGAGTTGGTAGCAAATGCCGAT | 0.159 | 0.0461 | -0.707 | -0.2 | -1.32 | 1.06 | 0.849 | 0.827 | 0.00769 | 0.471 | 2.72 | 1.66 | 0.738 | -0.612 | -0.306 | 0.171 | -0.43 | 0.384 | -0.55 | 1.81
AGAATGAGGTTACCAAAGATGAGGGAAACGCTTG | 1.89 | 2.71 | -0.269 | 1.35 | -0.264 | 3.26 | 2.61 | 2.78 | 1.03 | 1.94 | 3.67 | 3.1 | 1.29 | 0.621 | 0.657 | 1 | 0.117 | 1.79 | 0.142 | 2.14
TCATATAGGTAAACAGGTGAAAATCCGTAAGTTA | 1.24 | 1.11 | 0.438 | 1.28 | 0.151 | 2.23 | 2.95 | 3.15 | 4.38 | 3.6 | 4.38 | 4.3 | 1.27 | 0.925 | 1.28 | 1.18 | 0.297 | 1.4 | 1.83 | 0.846
TCATATAGGTCAACAGGTGAAAGTCCGTAAGTTA | 6.45 | 5.39 | 1.85 | 4.2 | 1.2 | 5.91 | 8.36 | 7.51 | 5.85 | 7.17 | 7.13 | 7.59 | 3.03 | 1.96 | 3.88 | 3.49 | 1.08 | 4.84 | 2.3 | 4.83
TGTCAAAGTTCAAAGGTAAGGTAAGTATCCACAC | 7.21 | 6.56 | 4.78 | 4.45 | 1.75 | 5.46 | 8.72 | 7.6 | 5.24 | 7.45 | 0.662 | 4.2 | 2.56 | 2.04 | 6.17 | 5.8 | 5.17 | 6.32 | 2.15 | 5.2
CCTTACGGGTCACTGACATGTTATAGCATTTGGA | 5.55 | 3.84 | 0.306 | 3.54 | 0.233 | 5.2 | 4.42 | 4.66 | 2.21 | 3.45 | 3.55 | 4.1 | 1.46 | 0.945 | 1.83 | 3.22 | 0.262 | 4.06 | 1.38 | 4.06
ATATCTAGGTTACATCCGGGTCATTCAGGCTATG | 2.52 | 4.41 | 1.93 | 3.04 | 1.64 | 4.41 | 6 | 5.11 | 2.4 | 4.09 | 7.39 | 7.41 | 3.31 | 3.16 | 2.49 | 3.62 | 3.73 | 3.4 | 1.99 | 2.63
